The results in this text go back to PubChem BioAssay (NCATS).

Records with an inconclusive call do not appear. Calls of active or inactive are those of the source. Calls come from the whole dose curve; as a rule, active = well fitted inhibition curve with a large enough effect; inconclusive = small, poorly fitted or top-dose-only effect; inactive = flat fitted curve, though single readings scatter.
Potency is the fitted concentration of half-maximal effect.

Phospholipid hydroperoxide glutathione peroxidase GPX4 (Homo sapiens), sequence (P36969 whole entry, looked up): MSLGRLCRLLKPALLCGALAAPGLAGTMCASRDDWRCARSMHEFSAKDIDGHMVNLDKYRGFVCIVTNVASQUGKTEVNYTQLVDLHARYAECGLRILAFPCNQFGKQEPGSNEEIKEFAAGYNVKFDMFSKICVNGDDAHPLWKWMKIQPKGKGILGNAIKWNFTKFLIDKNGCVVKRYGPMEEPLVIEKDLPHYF

The test has as its target Phospholipid hydroperoxide glutathione peroxidase GPX4 (Homo sapiens) (UniProt P36969). As to the kind of experiment: Primary qHTS Assay for Inhibitors of Recombinant Selenoprotein Glutathione Peroxidase 4 (GPX4) (AID 1845192). Note: nearly all actives have a fitted effect of over 65% in size. The following applies: recombinant GPX4, GR-coupled NADPH fluorescence, 15 min; series mostly up to 50 µM; activity change, negative = inhibition: at the top concentration. An excerpt:
Assay Provider: Elias S.J. Arner MD PhD.
Department of Medical Biochemistry and Biophysics
Karolinska Institutet, Solna, Stockholm, Sweden
Selenoprotein glutathione peroxidases (GPX), like the ubiquitously expressed GPX1 and the ferroptosis modulator GPX4, enact their antioxidant activities by reducing hydroperoxides using glutathione. […] GPX1 and GPX4 inhibitors have thus shown promise as anti-cancer agents. Existing inhibitors are often promiscuous, or modulate GPX activity only indirectly, so novel direct inhibitors identified through screening against GPX1 and GPX4 could be valuable. Here, we developed optimized glutathione reductase (GR)-coupled GPX assays for the biochemical high-throughput screen (HTS) of almost 12,000 compounds with known mechanisms of action. Initial hits were triaged using a GR counter-screen, assessed for isoform specificity using a separate GPX2 assay, and were assessed for general selenocysteine-targeting activity using a thioredoxin reductase (TXNRD1) assay. With this suite of assays, we identified novel GPX1/GPX2- and GPX4-specific inhibitors and can here present a validated pipeline for future discovery research for selenoprotein-targeting agents.
SEQUENCE No. (e.g., 1, 2, 3, etc.); […] (e.g., Cells, Incubation, Reagent, etc.); VALUE; DESCRIPTION.
1; Reagent 1; 3 uL; 333.33 nM GPx4 enzyme or no enzyme control in 1536-well, black, solid Greiner assay plate.
2; Compound; 25 nL; Kalypsis pin tool (Wako USA) equipped with a 1536-well pin head.
3; Incubation; 30 min; room temperature.
4; Reagent 2; 1 uL; 500 nM GR, 5 mM GSH, 2.5 mM NADPH solution
5; Reagent 3; 1 uL; 2.5 mM CHP in 50% EtOH.
6; Detection; Fluorescence; ViewLux microplate reader, excitation 340 nm and emission 450 nm.
7; Incubation; 15 min; room temperature.
8; Detection; Fluorescence; ViewLux microplate reader, excitation 340 nm and emission 450 nm.
NOTES (numbers refer to Sequence numbers above)
1. 3 µL of 333.33 nM GPX4 and 0.016% BSA in assay buffer (50 mM Tris-HCl, 2 mM EDTA (pH 7.5), 150 mM NaCl) was added to columns 3-48 of 1536-well plates using a BioRAPTR Flying Reagent Dispenser (Let's Go Robotics (LGR), Carlsbad, CA). A no-enzyme control (0.01% BSA in TES assay buffer) was added to columns 1-2.
2. 25 nL, library and DMSO controls were added to each well with a pin tool (Kalypsys).
3. The assay plates were incubated for 30 minutes at room temperature.
4. 1 µL of master mix (500 nM glutathione reductase (GR), 5 mM reduced glutathione (GSH), 2.5 mM NADPH in assay buffer) was added.
5. 1 µL of cumene hydroperoxide (CHP) ([2.5 mM] in 50% EtOH) was then added within 5 minutes to initiate the reaction. Final concentrations were: 200 nM GPX4, 1 mM GSH, 0.5 mM CHP, 0.5 mM NADPH, 100 nM GR, 0.01% BSA.
6. Initial fluorescence readout (t=0) at 340/450 nm was measured using a ViewLux multimodal detector (PerkinElmer, Waltham, MA).
8. Endpoint fluorescence readout (t=15) at 340/450 nm was measured 15 min after room temperature incubation.
Background: Quantitative high-throughput screening tests each substance at several concentrations.
Consider `O=C1CN2Cc3c(ccc(Cl)c3Cl)N=C2N1`, for which the “activity change, negative = inhibition” value was -11.9% (inactive).

`COc1ccc(-c2ccc3ncc4c(c3c2)n(-c2ccc(N3CCNCC3)c(C(F)(F)F)c2)c(=O)n4C)cn1`: the Potency result is “inactive”.

`CC(=O)NCCC(=O)N[C@@H](CCC(N)=O)C(=O)N[C@@H](CO)C(=O)N[C@@H](CCC(N)=O)C(=O)N[C@@H](CCC(N)=O)C(=O)N[C@H](C(=O)N[C@@H](Cc1ccccc1)C(=O)N[C@]1(C)CCCCCCC=CCCC[C@@](C)(C(=O)N[C@@H](CCC(N)=O)C(=O)N[C@@H](CC(N)=O)C(N)=O)NC(=O)[C@H](CC(C)C)NC(=O)[C@H](CC(C)C)NC(=O)[C@@H](CCCNC(=N)N)NC(=O)[C@H](Cc2c[nH]c3ccccc23)NC(=O)[C@H](CC(C)C)NC(=O)[C@H](CC(N)=O)NC1=O)[C@H](C)O`: the “activity change, negative = inhibition” value was -23.5% (inactive).

In the case of `COc1cc2ncnc(Nc3cc(Br)c(O)c(Br)c3)c2cc1OC`, the Potency entry was “inactive”.

As to `O=C(O)c1ccc(O)c2ncc(N3CCOCC3)cc12`, the “activity change, negative = inhibition” value is -2.76% (inactive).

In the case of `O=C(NC[C@H](O)CO)c1ccncc1Nc1ccc(I)cc1F`, the “activity change, negative = inhibition” value is -11.8% (inactive).

Take `CC[C@H](CC#N)OC(=O)N[C@@H](C)c1cccc(NC(=O)Nc2ccc(-c3cnco3)c(OC)c2)c1`: the Potency entry was “inactive”.

Take `O=C(O)C1=CC(O)C(O)[C@H](O)C1` (stereo not given in full): the outcome was inactive.

With `CNC(=O)c1cc(COc2nnc(Nc3ccc(Cl)cc3)c3ccoc23)ccn1`, the result was inactive.

As to `O=C1NC(=O)C(c2cnc3ccccn23)=C1c1cn2c3c(cccc13)CN(C(=O)N1CCOCC1)CC2`, the “activity change, negative = inhibition” value was -6.95% (inactive).

As to `CC[C@H](C=C[C@@H](C)[C@H]1CC[C@H]2[C@@H]3CC=C4C[C@@H](O)CC[C@]4(C)[C@@H]3CC[C@]12C)C(C)C`, the “activity change, negative = inhibition” value was -6.9% [at 27.8 µM] (inactive).

As for `Clc1ccc(COC(Cn2ccnc2)c2ccc(Cl)cc2Cl)c(Cl)c1` (stereo not given), the outcome was inactive.

`CN1CCC(COc2cnc(-c3cccc(Cn4nc(-c5cccc(C#N)c5)ccc4=O)c3)nc2)CC1`: the Potency entry is “inactive”.

On to `CCCCCCCCCCCCCCCC(=O)O[C@H]1[C@@H](O)[C@@H](O)[C@@H]([C@H](NC(=O)[C@@H]2C[C@@H](CCC)CN2C)[C@H](C)Cl)O[C@@H]1SC`, for which the “activity change, negative = inhibition” value is -15% (inactive).

For `CC(C)Oc1cc(Nc2nc(N[C@@H](C)c3ccc(F)cn3)ncc2Cl)[nH]n1`, the “activity change, negative = inhibition” value is 2.95% (inactive).

Turning to `Cc1cc2c(cc1C1(c3ccc(C(=O)O)cn3)CC1)C(C)(C)CCC2(C)C`, the “activity change, negative = inhibition” value was -0.816% (inactive).

Regarding `CNC(=O)c1cc(Oc2ccc(NC(=O)Nc3ccc(Cl)c(C(F)(F)F)c3)c(F)c2)ccn1`, the Potency entry was “inactive”.

As for `COc1cc2c(cc1OC)CC(=O)N(CCCN(C)C[C@H]1Cc3cc(OC)c(OC)cc31)CC2`, the Potency entry is “inactive”.

On to `COc1cc2ncn(-c3cc(OCc4ccccc4S(C)(=O)=O)c(C#N)s3)c2cc1OC`, for which the “activity change, negative = inhibition” value is 4.62% (inactive).

Turning to `CN[C@@H](C)[C@H]1[C@H](O)C[C@@]2(C)[C@@H]3CC[C@H]4C(C)(C)[C@@H](NC)CC[C@@]45C[C@@]35CC[C@]12C`, the activity change, negative = inhibition is -4.33% [at 9.73 µM] (inactive).

As to `COc1cc2c(cc1Cc1cccc(Cl)c1F)c(=O)c(C(=O)O)cn2[C@H](CO)C(C)C`, the Potency was 11.2 µM (active).

For the molecule `O=C(Nc1cccc(Cl)c1)Nc1ncc(CCNc2ncnc3ccsc23)s1`, the “activity change, negative = inhibition” value is -25% (inactive).

Consider `N[C@@H](CC(=O)N1CCn2c(nnc2C(F)(F)F)C1)Cc1cc(F)c(F)cc1F`, for which the Potency entry was “inactive”.

Regarding `Cc1c(C(=O)Nc2ccc(N3C[C@@H](C)O[C@@H](C)C3)nc2)cccc1-c1ccc(OC(F)(F)F)cc1`, the Potency result was “inactive”.

Consider `COc1cccc(OC)c1-c1cc(C(=O)NC2(C(=O)O)C3CC4CC(C3)CC2C4)nn1-c1ccnc2cc(Cl)ccc12` (stereo not given), for which the “activity change, negative = inhibition” value was -15.4% (inactive).

For `CCOC(=O)[C@@H](N)CCC(=O)N[C@@H](CSCc1ccccc1)C(=O)N[C@@H](C(=O)OCC)c1ccccc1`, the “activity change, negative = inhibition” value was -12% (inactive).

With `O=C(CC12CC3CC(CC(C3)C1)C2)Nc1cccc2nc(NCCNCCO)ccc12`, the “activity change, negative = inhibition” value is 13.3% (inactive).

Take `CCC(C)SSc1ncc[nH]1` (stereo not given): the “activity change, negative = inhibition” value is -9.84% (inactive).

In the case of `CCN1CCN(c2ccc(Nc3cc(N(C)C(=O)Nc4c(Cl)c(OC)cc(OC)c4Cl)ncn3)cc2)CC1`, the Potency result was “inactive”.

Consider `COc1ccc(CCN(C)CCCOc2ccc(S(=O)(=O)c3[nH]c4ccccc4c3C(C)C)cc2)cc1OC`, for which the “activity change, negative = inhibition” value is -5.84% (inactive).

As for `C[C@]12CC[C@@H]3c4ccc(O)cc4CC[C@H]3[C@H]1[C@@H](O)[C@@H](O)[C@H]2O`, the outcome was inactive.

`O=C(O)CCNc1cc(N2CCc3ccccc3CC2)nc(-c2ccccn2)n1`: the Potency result is “inactive”.

As to `c1ccc(CNc2nc(N3CCOc4ccccc43)nc3c2CCCC3)cc1`, the “activity change, negative = inhibition” value is -6.08% (inactive).

On to `NC[C@H]1O[C@H](O[C@@H]2[C@@H](O)[C@@H](O[C@H]3O[C@H](CO)[C@@H](O)[C@H](N)[C@@H]3O)[C@H](N)C[C@@H]2N)[C@H](O)[C@@H](O)[C@H]1O`, for which the “activity change, negative = inhibition” value is -1.97% (inactive).

In the case of `CNC(=O)c1ccc2c(C(=Nc3cccc(CN(C)C)c3)c3ccccc3)c(O)[nH]c2c1`, the Potency entry is “inactive”.

In the case of `CCC(=O)NCC[C@@H]1CCc2ccc3c(c21)CCO3`, the Potency result was “inactive”.

On to `O=C(Nc1ccc(OC(F)(F)F)cc1)c1sccc1NCc1ccnc2ccccc12`, for which the “activity change, negative = inhibition” value was 1.28% (inactive).

As for `COC1CCC(C(=O)c2ccc3nc4c(cc3c2)CCCO4)CC1` (stereo not given), the “activity change, negative = inhibition” value was -4.28% (inactive).

As for `CN(C)c1nc(Cc2ccc(NC(=O)c3ccc(C(F)(F)F)cc3)cc2)nc(N(C)C)c1CC(=O)O`, the “activity change, negative = inhibition” value is -0.593% (inactive).

In the case of `Fc1ccc(CNc2ncnc3ccc(F)cc23)cc1`, the “activity change, negative = inhibition” value is 10.7% (inactive).
